Among all 330,000 compounds or so, about 7,700 (2.3%) were called active. Where a call stands in place of a potency, no number is given. About 26% were inconclusive and are not listed. Calls come from the whole dose curve; as a rule, active = well fitted inhibition curve with a large enough effect; inconclusive = small, poorly fitted or top-dose-only effect, or effect the other way; inactive = flat fitted curve, though single readings scatter. Only a selection was taken, and actives are over-represented in it overall.
Potency is the fitted concentration of half-maximal effect.

The nature of this assay: qHTS screen for small molecules that inhibit ELG1-dependent DNA repair in human embryonic kidney (HEK293T) cells expressing luciferase-tagged ELG1. Note: nearly all actives have a fitted effect of over 55% in size. Conditions: HEK293T ELG1-luciferase reporter, luminescence, 16 h, DNA damage induced by 5-fluorouridine; series mostly up to 46.1 µM. The procedure, abridged:
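Step one: seed 2,000 cells per well. Step two: pin-transfer compound or DMSO alongside 5-fluorouridine. Step three: incubate 16 hr, 37 °C, 5% CO2. Step four: add ONE-Glo, wait 30 min, read luminescence.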
(In general: In qHTS, concentration-response curves come from the screen itself.)
`CN(c1ccccc1)S(=O)(=O)c1cccc(C(=O)NNC(=O)c2ccncc2)c1`: the Potency entry was “inactive”. Under `O=C(CCN1C(=O)[C@@H]2Cc3ccccc3CN2C1=O)NCCc1ccccc1` stands “inactive”; under `CS(=O)(=O)c1ccc2nc(NC(=O)C3CCCCC3)sc2c1`, 3.66 µM (active). The entry for `COc1ccc(OC)c(NC(=O)COC(=O)Cc2ccsc2)c1` is “inactive”. Under `Cn1cc(/C=C/c2nc3ccccc3c(=O)n2-c2cccc([N+](=O)[O-])c2)c2ccccc21` stands “inactive”.

For `N#C/C(=C\c1cccnc1)C(=O)Nc1ccc(SC(F)F)cc1`, the Potency entry is “inactive”.

`Cc1ccc(C(=O)NC23CC4CC(CC(C4)C2)C3)c(Cl)c1`: the Potency entry is “inactive”. The entry for `Cc1ccc(NC(=O)CCC(=O)N2CCC(c3ccccc3)=N2)cc1S(=O)(=O)N1CCCCC1` is “inactive”; for `NS(=O)(=O)c1cccc(NC(=O)CN2CCCc3ccccc32)c1` it is “inactive”; for `Cc1nc2ccccc2c2oc(C(=O)NCCCN3CCC(C)CC3)cc12` it is “inactive”. Under `CC(=O)N1CCCc2cc(S(=O)(=O)N3CCCC(C(=O)N4CCN(c5cccc(Cl)c5)CC4)C3)ccc21` (stereo unspecified) stands 20.6 µM (active); under `CCc1ccc2[nH]c(=O)c(Cc3ccccc3)c(O)c2c1`, “inactive”. Under `CSc1nc(C)cc(SC(C(C)=O)C(=O)Nc2ccccc2)n1` (stereo unspecified) stands “inactive”; under `O=C(NCCCN1CCCCC1)C1CCCN(c2ncnc3c2nc2n3CCCCC2)C1` (stereo unspecified), “inactive”; under `CCc1nc(SCC(=O)Nc2ccccc2OC)n[nH]1`, “inactive”.

With `COc1ccc(C(=O)Nc2ccccc2C(=O)N2CCN(c3ccccc3)CC2)cc1`, the Potency entry is “inactive”. The figure for `O=C(Nc1nc(-c2ccc3c(c2)OCO3)cs1)c1ccncc1` is 7.08 µM (active); for `Cc1cccc(C(=O)NCCCN2CCCC2=O)c1` it is “inactive”.

With `CCNC(=O)NC(=O)C(C)OC(=O)C1CCN(S(=O)(=O)c2ccccc2F)CC1` (stereo unspecified), the Potency result is “inactive”.

For `O=C(CSc1ccc2nnc(-c3ccccc3)n2n1)N1CCCc2ccccc21`, the Potency is 25.9 µM (active).

Regarding `Cc1[nH]c2ccccc2c1C(=O)COC(=O)C(C)C`, the Potency entry is “inactive”.

For `COc1ccc(C(=O)Nc2ccccc2C(=O)NCc2ccco2)cc1`, the Potency entry was “inactive”. The entry for `COc1ccc(NC(=O)C2CCN(S(=O)(=O)c3ccc4[nH]c(=O)oc4c3)CC2)c(OC)c1` is “inactive”. `COc1ccc(C(=O)NC(=S)Nc2ccc(N3CCCC3)cc2)cc1OC`: the Potency result was “inactive”. Under `O=C(CCNC(=O)c1ccccc1Cl)NN=Cc1ccco1` stands “inactive”; under `Cc1nnc(SCC(=O)Nc2cccc(N)c2)n1-c1ccccc1`, “inactive”.

For the origin of these results see PubChem BioAssay AID504467 (National Center for Advancing Translational Sciences (NCATS), 2011).
